# Screening data (PubChem)
# Only some compounds are listed: those with a hit (about 7.4% of all), similar ones and a draw of the others.
# SMN2 splice enh: qHTS Assay for Enhancers of SMN2 Splice Variant Expression; AID 1458, 2008; hit rate 2.8% among 210,000; HEK293 SMN2-luciferase splicing reporter, luminescence, 30-36 h; Potency, µM (highest dose often 46.1 µM), without a hit: at the top dose activity change, positive = activation, hits mostly activators; note: % of control where 0% means no effect; nearly all actives have a fitted effect of over 55% in size
#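 HEK293 cells carry an SMN2 […]–luciferase reporter in which exon 7 inclusion puts luciferase in frame. Cells were plated 10-12 h before compound addition, then incubated 30-36 h at 37C. ONE-Glo luminescence was read; sodium butyrate at 4.5 mM final served as control.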
# FLuc modulator: qHTS profiling assay for firefly luciferase inhibitor/activator using purifed enzyme and Km concentrations of substrates (counterscreen for miR-21 project); hit rate 6.9% among 360,000; Potency, µM (top dose mostly 57.5 µM), for inactives: top-dose activity change, negative = inhibition, most hits filed as inhibitors; purified FLuc, Km substrates, luminescence inhibition;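 note: plate controls were vehicle for no effect and reference inhibitor for full effect; nearly all actives have a fitted effect of over 55% in size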
# Target sequence (P08659 whole entry, looked up): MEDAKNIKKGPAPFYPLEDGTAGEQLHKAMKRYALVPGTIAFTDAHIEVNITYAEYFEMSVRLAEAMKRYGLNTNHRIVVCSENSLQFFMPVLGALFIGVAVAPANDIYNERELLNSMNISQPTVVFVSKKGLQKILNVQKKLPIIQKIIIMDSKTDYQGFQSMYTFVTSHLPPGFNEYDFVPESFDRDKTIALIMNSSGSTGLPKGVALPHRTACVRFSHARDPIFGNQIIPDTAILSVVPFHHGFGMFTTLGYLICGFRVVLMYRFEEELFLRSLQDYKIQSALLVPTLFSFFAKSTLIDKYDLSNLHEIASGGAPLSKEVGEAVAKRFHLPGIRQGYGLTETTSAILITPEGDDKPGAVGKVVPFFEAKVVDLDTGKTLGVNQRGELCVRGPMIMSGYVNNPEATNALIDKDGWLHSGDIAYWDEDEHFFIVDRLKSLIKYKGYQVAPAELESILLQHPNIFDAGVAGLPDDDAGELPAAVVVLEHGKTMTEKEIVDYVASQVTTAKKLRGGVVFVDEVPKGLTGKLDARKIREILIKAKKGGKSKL
#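 Biochemical qHTS of compounds, final roughly 60 µM downward over six points, against 10 nM purified firefly luciferase using Km concentrations of substrates (10 uM D-luciferin, 10 uM ATP) in Tris acetate pH 7.5 buffer; luminescence output.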
# NPC1 prom act: qHTS Assay for NPC1 Promoter Activators | Huh7 NPC1 promoter luciferase reporter, 24 h | Potency, µM (titrated, usually from 9.22 µM), for the others: at the highest dose activation, usual class: activators | hit rate 2.4% among 320,000; note: % of control where 0% means no effect; nearly all actives have a fitted effect of over 60% in size
#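 Luciferase expression driven by the NPC1 promoter was measured in stably transfected Huh7 cells after a 24 h compound incubation, using a luciferase reagent and a luminescence read.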
# ELG1 genotoxic: qHTS screen for small molecules that induce genotoxicity in human embryonic kidney (HEK293T) cells expressing luciferase-tagged ELG1 | HEK293T ELG1-luciferase reporter, luminescence, 16 h | Potency, µM (top dose mostly 46 µM), for the others: at the highest dose activity change, positive = activation, usual class: activators | hit rate 1.3% among 330,000 | AID 504466, 2011; note: % of control where 0% means no effect; nearly all actives have a fitted effect of over 60% in size
#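 DMSO vehicle served as control against compound-treated ELG1-luciferase HEK293T cells; exposure lasted 16 hr at 37 °C and 5% CO2, followed by ONE-Glo luminescence detection after 30 min.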
# Rab9 promoter act: qHTS Assay for Rab9 Promoter Activators | Huh7 Rab9 promoter-luciferase reporter, luminescence, 24 h | Potency, µM (highest dose often 9.22 µM), without a hit: top-dose activation, negative = inhibition, usual class: activators | hit rate 2.8% among 320,000; note: % of control where 0% means no effect; nearly all actives have a fitted effect of over 60% in size
#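 Cells were plated at 1500 per well in reduced-serum medium with 10% FBS and left 2 h. Compound in DMSO was then added for 24 h at 37 °C. Reporter signal was read by luminescence after 10 min with luciferase detection reagent.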
# Active calls of the source: *; ? = inconclusive; nt = not tested or not shown; [ ] = remark or other dose. Calls come from the whole dose curve; as a rule, active = well fitted curve in the direction sought with a large enough effect; inconclusive = small, poorly fitted or top-dose-only effect, or another doubt; inactive = no such curve, though single readings can be large; an effect the other way counts as inactive or inconclusive. Potency is the fitted concentration of half-maximal effect.
SMILES,SMN2 splice enh,FLuc modulator,NPC1 prom act,ELG1 genotoxic,Rab9 promoter act
CCn1c(C)nc2cc(C(=O)N/N=C/c3ccc(O)c(O)c3O)ccc21,-18%,13µM*,-2%,-17%,5%
Cc1ccc(Nc2ncnc3c2nc2n3CCCC2)c(Br)c1,nt,3.8µM*,nt,nt,nt
Cc1cc(C(=O)Nc2ccccc2C(=O)O)ccc1NC(=O)COc1cccc(C)c1C,nt,6µM*,16%,29%,14%
CCOc1ccc(C2C(=O)N(C3CCCCCC3)CC(=O)N2Cc2ccccc2)cc1OC (stereo not given),nt,-1%,nt,nt,nt
O=C(CCN1C(=O)S/C(=C\C=C\c2ccccc2)C1=O)Nc1ccc(O)cc1,nt,?,3.5µM*,13µM*,3.5µM*
O=S(=O)(Cc1noc(-c2ccc(Cl)cc2)n1)Cc1ccco1,nt,?,21%,8%,26%
Cc1ccccc1NC(=O)CN1C(=O)c2ccccc2C1=O,nt,-5%,2%,-2%,-6%
COc1ccc(C(C(=O)NC2CCCC2)N(CCO)C(=O)Cn2nnc(-c3ccc(C)o3)n2)cc1OC (stereo not given),nt,-6%,-6%,-1%,4%
O=C(Nc1ccccc1C(=O)O)c1ccc2ccccc2n1,?,6µM*,?,?,?
Cc1ccc(-n2c(C)cc(C(=O)COC(=O)c3c(C)noc3C)c2C)cc1,-5%,3.4µM*,?,13%,?
O=C(Nc1ccccc1)Nc1ccc2ccccc2c1,nt,?,2.5µM*,14%,3.5µM*
CCCn1c(C)cc(/C=C(\C#N)C(=O)OCC(=O)Nc2cccc(S(N)(=O)=O)c2)c1C,nt,3.8µM*,14%,5%,25%
CC(C(=O)Nc1ccc(Cl)cc1Cl)N1C(=O)NC2(CCCC2)C1=O (stereo not given),nt,-2%,2%,0%,0%
O=C(Nc1sc2c(c1C(=O)Nc1cccc(Cl)c1)CCCC2)c1cccs1,-4%,-19%,nt,nt,nt
CCOc1ccc(CNC(=O)c2cccc(NC(=O)C3=C(C)OCCS3)c2)cc1,nt,?,4%,-5%,17%
CCOC(=O)/C(C#N)=C/c1ccc(N2CCN(C)CC2)cc1,5%,27µM*,-2%,-2%,1%
CC(C)OC(=O)c1cc(NC(=O)c2nn(C)cc2Br)cc(C(=O)OC(C)C)c1,7%,-1%,-4%,7%,-3%
Cc1ccc(-c2nnc(SCc3ccccc3C#N)o2)cc1,2.2µM*,0.34µM*,nt,nt,nt
O=C(Nc1ccc(OC(=O)c2ccco2)cc1)c1ccco1,17%,4.8µM*,9%,7%,4%
Cc1cc(C)cc(NC(=O)C2CCCN(c3nnc(-n4c(C)ccc4C)s3)C2)c1 (stereo not given),-1%,-8%,nt,nt,nt
O=C(N/N=C/c1ccc(C(F)(F)F)cc1)c1ccc(O)cc1,6%,11µM*,16%,13%,11%
CC1CCCN(CCOc2ccc3ccccc3c2Br)C1 (stereo not given),-11%,27µM*,14%,14%,22%
Cc1ccc(NC(=O)C2OCCc3ccccc32)cc1C (stereo not given),nt,15µM*,24%,?,?
CC(/C=N/NC(=O)c1ccccc1F)=C\c1ccccc1,nt,3.4µM*,1.1µM*,?,1.1µM*
CCCN(C(=O)c1cccs1)c1c(N)n(Cc2ccccc2)c(=O)[nH]c1=O,nt,6%,0%,0%,0%
SMILES,SMN2 splice enh,FLuc modulator,NPC1 prom act,ELG1 genotoxic,Rab9 promoter act
COc1cccc(OC)c1C(=O)Nc1nc(COc2ccccc2)cs1,-18%,?,3%,-8%,-1%
Cc1ccc(CNC(=O)CSc2nc3ccccc3nc2Cc2ccc(C)cc2)cc1,nt,-5%,nt,nt,nt
CCC(C)c1ccc(NC(=O)C2CC2)cc1 (stereo not given),2%,15µM*,16%,?,29%
CCOc1ccc(OCCSc2nc3ccccc3o2)cc1,4%,-18%,7%,10%,-2%
Cc1cccc(CCNC(=O)CCc2c(C)nc3c4c(C)cc(C)nc4nn3c2C)c1,-4%,-2%,nt,nt,nt
Oc1ccc(-c2csc(-c3c[nH]c4ccccc34)n2)c(O)c1,?,11µM*,3.5µM*,?,?
CCc1ccc(C(=O)CSc2ncn[nH]2)cc1,2%,17µM*,20%,?,?
COC(=O)C(Cc1ccc(OC(=O)c2ccccc2C)cc1)N1Cc2ccccc2C1=O (stereo not given),?,-14%,?,-1%,?
CCOC(=O)c1csc(NC(=O)c2cc(=O)c3ccccc3o2)n1,23%,15µM*,16%,10%,?
COCCn1c(C)cc(C(=O)COC(=O)c2[nH]c(C)c(C(C)=O)c2C)c1C,nt,-17%,-2%,-2%,-5%
Cc1cccc(NC(=S)NNC(=O)c2ccccc2OC(F)F)c1,?,-11%,12%,-7%,11%
CCOc1ccc(/C=C/C(=O)OCC(=O)Nc2cccc(S(=O)(=O)N3CCCC3)c2)cc1,nt,2.1µM*,-1%,-1%,-1%
Cc1ccc(CNC(=O)C(Cc2ccccc2)NS(=O)(=O)c2cccs2)cc1 (stereo not given),18µM*,-2%,2%,-3%,-5%
C/C(=N/NC(=O)c1cc2ccccc2cc1O)C1C(=O)c2ccccc2C1=O,?,17µM*,22%,?,?
CCOc1ccc(N2C(=O)S/C(=C\c3cc(OC)c(OC)c(OC)c3)C2=O)cc1,nt,0%,-1%,0%,-5%
Cc1nn(-c2ccccc2)c2sc(C(=O)Nc3cccc(O)c3)cc12,7%,?,nt,nt,nt
O=C(/C=C/c1ccc(OC2CSC2)cc1)c1ccccc1,13%,0.54µM*,3.5µM*,?,1.8µM*
O=C(c1cc(-c2ccc(Cl)cc2Cl)on1)N1CCCC1,nt,0.43µM*,0.89µM*,2.9µM*,1µM*
Cc1cc(NCCCn2ccnc2)n2ncc(-c3ccccc3)c2n1,-38%,0.34µM*,0.4µM*,0.29µM*,0.11µM*
CCc1nnc(NC(=O)Cc2ccc(OC)c(OC)c2)s1,-4%,-2%,-5%,1%,-10%
Oc1[nH]c2ccccc2c1N=Nc1c(F)c(F)c(Cl)c(F)c1F,nt,-3%,24%,4%,?
CCOC(=O)c1ccc(NC(=O)C2Cc3ccccc3C(=O)O2)cc1 (stereo not given),10%,0%,nt,nt,nt
COc1ccccc1N1CCN(S(=O)(=O)c2cc(Br)cnc2N)CC1,nt,1%,-1%,-13%,-2%
CCNC(=O)c1ccc(NS(=O)(=O)c2ccc3[nH]c(=O)[nH]c3c2)cc1,nt,15µM*,2.2µM*,7.3µM*,3.5µM*
Cc1ccc(Nc2ncnc3sc(C)c(C)c23)cc1,?,21µM*,0%,?,29%
CCCCn1nc(NC(=O)CCC)c2cc3cc(OC)ccc3nc21,nt,-2%,20%,7%,4%
Nc1c(C(=O)N2CCOCC2)sc2nc3c(cc12)CCC3,11µM*,7.6µM*,1.3µM*,2.9µM*,0.89µM*
